# GLS inhibitor = glutaminase GLS (human) inhibition; hit rate 0.21% among 410,000; Potency, µM (titrated, usually from 45.5 µM), without a hit: at the highest dose activity change, negative = inhibition, actives largely listed as inhibitors; O94925; GLS enzymatic activity, qHTS titration; also: % is scaled to controls: 0 for no effect and ±100 for the full control effect
#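 Glutamate formation by hKGA was monitored fluorometrically using coupled glutamate oxidase, HRP and Amplex Red. Substrate was added as 1 mM L-glutamine solution; incubation was 30 min at RT after an initial read.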
# BAZ2B inh = BAZ2B (human) inhibition; Potency, µM (top dose mostly 114 µM), for inactives: at the highest dose activity change, negative = inhibition, usual class: inhibitors; AlphaScreen BAZ2B-H3K14Ac peptide displacement; hit rate 4.4% among 360,000; Q9UIF8; also: % is scaled to controls: 0 for no effect and ±100 for the full control effect; nearly all actives have a fitted effect of over 60% in size
# Target sequence (Q9UIF8 whole entry, looked up): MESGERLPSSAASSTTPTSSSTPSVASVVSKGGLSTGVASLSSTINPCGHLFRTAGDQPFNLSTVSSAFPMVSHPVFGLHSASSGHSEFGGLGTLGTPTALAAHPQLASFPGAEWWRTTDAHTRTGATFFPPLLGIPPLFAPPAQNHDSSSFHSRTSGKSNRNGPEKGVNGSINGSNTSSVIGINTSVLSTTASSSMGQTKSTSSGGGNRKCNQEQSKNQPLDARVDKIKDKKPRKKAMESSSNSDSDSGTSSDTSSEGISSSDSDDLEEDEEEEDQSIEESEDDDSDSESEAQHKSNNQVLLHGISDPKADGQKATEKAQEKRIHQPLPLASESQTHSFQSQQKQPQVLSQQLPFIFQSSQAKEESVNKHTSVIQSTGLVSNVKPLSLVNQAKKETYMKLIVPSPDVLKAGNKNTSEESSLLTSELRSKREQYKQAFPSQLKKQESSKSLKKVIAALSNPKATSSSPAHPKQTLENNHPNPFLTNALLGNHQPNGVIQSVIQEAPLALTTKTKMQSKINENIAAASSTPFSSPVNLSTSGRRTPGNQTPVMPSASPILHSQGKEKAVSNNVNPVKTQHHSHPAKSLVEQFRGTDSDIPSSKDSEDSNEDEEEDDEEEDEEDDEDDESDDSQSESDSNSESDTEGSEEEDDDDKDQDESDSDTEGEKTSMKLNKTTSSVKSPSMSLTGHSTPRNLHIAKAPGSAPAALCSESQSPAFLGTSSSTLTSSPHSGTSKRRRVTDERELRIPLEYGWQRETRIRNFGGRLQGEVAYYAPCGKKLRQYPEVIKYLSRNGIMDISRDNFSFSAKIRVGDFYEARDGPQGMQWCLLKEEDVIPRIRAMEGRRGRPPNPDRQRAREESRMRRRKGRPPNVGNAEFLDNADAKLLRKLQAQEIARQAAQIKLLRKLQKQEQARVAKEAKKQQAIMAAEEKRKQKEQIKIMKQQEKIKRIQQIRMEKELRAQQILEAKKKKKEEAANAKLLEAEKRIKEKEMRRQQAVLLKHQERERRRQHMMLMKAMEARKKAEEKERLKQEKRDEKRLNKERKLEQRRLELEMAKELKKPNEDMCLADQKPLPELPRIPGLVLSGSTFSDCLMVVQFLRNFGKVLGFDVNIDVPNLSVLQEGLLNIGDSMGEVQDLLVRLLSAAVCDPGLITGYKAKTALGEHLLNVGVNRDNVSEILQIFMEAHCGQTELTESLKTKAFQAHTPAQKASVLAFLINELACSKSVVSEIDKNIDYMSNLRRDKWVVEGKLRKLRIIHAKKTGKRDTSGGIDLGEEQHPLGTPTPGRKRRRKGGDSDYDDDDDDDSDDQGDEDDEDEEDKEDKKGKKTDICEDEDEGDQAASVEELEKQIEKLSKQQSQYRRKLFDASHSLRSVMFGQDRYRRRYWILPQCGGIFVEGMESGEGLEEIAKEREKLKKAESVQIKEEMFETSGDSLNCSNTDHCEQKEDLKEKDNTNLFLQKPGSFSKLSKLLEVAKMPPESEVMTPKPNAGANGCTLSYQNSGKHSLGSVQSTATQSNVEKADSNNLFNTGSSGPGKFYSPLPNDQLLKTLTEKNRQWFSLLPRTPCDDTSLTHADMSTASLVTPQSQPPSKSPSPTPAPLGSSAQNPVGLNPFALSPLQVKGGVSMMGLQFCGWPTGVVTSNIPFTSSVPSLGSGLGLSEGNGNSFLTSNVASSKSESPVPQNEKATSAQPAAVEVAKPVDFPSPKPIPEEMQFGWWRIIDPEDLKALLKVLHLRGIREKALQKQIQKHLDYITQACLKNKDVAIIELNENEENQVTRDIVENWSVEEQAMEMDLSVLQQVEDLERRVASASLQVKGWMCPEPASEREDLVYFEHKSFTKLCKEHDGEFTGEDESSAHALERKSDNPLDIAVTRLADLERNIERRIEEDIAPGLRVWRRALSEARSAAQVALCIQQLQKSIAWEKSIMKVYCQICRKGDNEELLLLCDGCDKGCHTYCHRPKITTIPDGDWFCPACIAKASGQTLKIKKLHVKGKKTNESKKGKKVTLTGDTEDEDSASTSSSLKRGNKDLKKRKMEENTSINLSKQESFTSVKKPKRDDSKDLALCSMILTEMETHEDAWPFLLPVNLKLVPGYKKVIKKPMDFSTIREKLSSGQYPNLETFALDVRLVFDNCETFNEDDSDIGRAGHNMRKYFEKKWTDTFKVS
#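 AlphaScreen displacement of biotin-H3(5-23)K14Ac peptide (50 nM final) from BAZ2B (50 nM final) in PBS pH 7.4, 0.01% Tween-20; complex preformed 30 min RT, then compounds (top 110 uM) 30 min RT, beads 20 min dark.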
# HP1b chromo inh = blocks HP1-beta chromodomain binding to methylated histone tails; P83916; AlphaScreen HP1-beta / biotin-H3K9me3 peptide binding; Potency, µM (top dose mostly 114 µM), inactives show at the top dose activity change, negative = inhibition, actives largely listed as inhibitors; hit rate 0.56% among 390,000; AID 540317; also: nearly all actives have a fitted effect of over 70% in size
#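 AlphaScreen: HP1-beta (50 nM) preformed 30 min with biotin-H3(1-18)K9me3 peptide (50 nM) in PBS pH 7.4, 0.01% Tween-20. Compound added for 30 min at RT, then streptavidin donor/nickel chelate acceptor beads (10 ug/mL) for 30 min.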
# G9a block = inhibitors of human histone lysine methyltransferase G9a; G9a H3K9 monomethylation, AlphaScreen, 2 h; Potency, µM (highest dose often 102 µM), inactives show at the highest dose activity, negative = inhibition, usual class: inhibitors; hit rate 8.8% among 350,000; also: % is scaled to controls: 0 for no effect and ±100 for the full control effect; nearly all actives have a fitted effect of over 75% in size
#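 G9a (20 nM) was preincubated 15 min with compound, then reacted 2 h at room temperature with 500 nM biotin-H3K9 peptide and 20 µM SAM. Monomethyl-H3K9 detected by AlphaScreen using anti-H3K9me1 antibody.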
# JMJD2A Tudor = blocks the human JMJD2A Tudor domain. AlphaScreen JMJD2A-Tudor / H3K4me3 peptide binding. Potency, µM (series often up to 114 µM), for inactives: top-dose activity change, negative = inhibition, hits mostly inhibitors. hit rate 4.4% among 390,000. AID 504339; also: % is scaled to controls: 0 for no effect and ±100 for the full control effect; nearly all actives have a fitted effect of over 50% in size
# * hit, by the source's call; ? = inconclusive; . = no result shown; [ ] = dose if it differs, or a comment. Shown are actives, neighbours in structure and some others; about 10% of the full set was active somewhere. Calls follow the shape of the dose curve; as a rule, active = well fitted curve in the direction sought with a large enough effect; inconclusive = small, poorly fitted or top-dose-only effect, or another doubt; inactive = no such curve, though single readings can be large; an effect the other way counts as inactive or inconclusive. Potency is read from the fitted curve at half-maximal effect.
SMILES,GLS inhibitor,BAZ2B inh,HP1b chromo inh,G9a block,JMJD2A Tudor
CN(C)CCCN(C(=O)c1ccc2c(c1)CCCC2)c1nc2cc3c(cc2s1)OCO3,6%,?,-13%,.,?
CC(C)(C)C(=O)Nc1ccc(C(=O)COC(=O)c2ccccn2)cc1,1%,.,27%,.,56µM*
CC(C)(C)c1ccc(/C=N/NC(=S)Nc2cccnc2)cc1,.,-36%,.,?,.
CCOC(=O)c1noc2nc(C)n(Cc3cccc([N+](=O)[O-])c3)c(=O)c12,-12%,18%,49%[57 µM],0%[59 µM],-5%
O=C(NCCc1ccccc1Cl)c1cc2ccccn2n1,0%,-3%,29%,5%[59 µM],-15%
COc1ccccc1NC(=O)c1cc2c(=O)oc3ccc(C)cc3c2s1,-15%,0%,37%,0.71µM*,-12%
O=C(Oc1cc(=O)n2ccccc2n1)c1ccccc1,-9%,-2%,47%,18µM*,-6%
COc1cc(-c2nnc(SCC(=O)N3CCOCC3)o2)cc(OC)c1OC,1%,-5%,9%,40µM*,-28%
Cc1ccc(/C=C/C(=O)N2CCN(S(=O)(=O)c3ccc(C)c(C)c3)CC2)o1,14%,?,?,2.8µM*,45µM*
Cc1ccc(Nc2c3c(nc4nncn24)CCC3)c(C)c1,5%,6%,25%,4%[59 µM],-14%
CCOC(=O)c1c(N)sc(C(=O)OCCOC)c1C,?,-20%,?,11µM*,-22%[57.1 µM]
O=C(CCS(=O)(=O)c1ccc(F)cc1)Nc1nc(-c2ccncc2)cs1,?,-24%,?,7.9µM*,-35%
Cc1ccc(S(=O)(=O)N2[C@@H](c3cccc(Cl)c3)C(C(=O)OC(C)(C)C)=CC[C@H]2c2ccc(C(C)C)cc2)cc1,19%,.,.,.,.
COc1ccccc1-c1sc2cc3c(cc2c1-c1ccc(OCCN2CCCCC2)cc1)OCO3,6%,.,-24%,.,11µM*
OC1(c2ccccc2Cl)NN=C2CCCCCN21 (stereo not given),-6%,-18%,-21%,79µM*,5.6µM*
O=C(C=Cc1cccnc1)c1ccccc1,-1%,.,25%,.,-6%
CCC(=O)Nc1nc(C)nc(C)c1C(C)=O,1%,-21%,8%,45µM*,-16%
O=[N+]([O-])c1ccc2nc(NS(=O)(=O)c3ccc(Cl)cc3)sc2c1,11%,?,7%,14µM*,-33%
Cc1nc(S(=O)(=O)N2CCN(c3cccc(Cl)c3)CC2)cn1C,-7%,-1%,20%[57 µM],-17%[59 µM],-17%
COc1ccc(C#Cc2ccc3c(c2)O[C@@H](CN(C)C(=O)Nc2cccc(OC)c2)[C@H](C)CN([C@@H](C)CO)S3(=O)=O)cc1,-2%,.,.,.,.
CCOc1ccccc1C(=O)Nc1nc2c(s1)CC(C)CC2 (stereo not given),-5%,3%,0%,10µM*,-13%
C=CCc1cccc2cc(C(=O)N3CCN(C(=O)c4ccccc4)CC3)c(=O)oc12,-5%,?,27%,14µM*,-15%
COc1ccc(NC(=O)Nc2c(SC)nsc2SC)cc1,13%,-2%,19%,40µM*,5%[11.4 µM]
CCn1c(C(C)NC(=O)c2ccccc2C)n[nH]c1=S (stereo not given),1%,-12%,45%,.,?
O=[N+]([O-])c1cccc(CON=Cc2ccccc2O)c1,1%,.,.,.,.
SMILES,GLS inhibitor,BAZ2B inh,HP1b chromo inh,G9a block,JMJD2A Tudor
Cc1cc(=O)n(CC(=O)N2CCN(c3ccc(F)cc3)CC2)c2c1c(C)nn2C,5%,?,13%,1%[59 µM],-20%
COc1cc2cccc(OC)c(=O)c2c(OC)c1OC,8%,-17%,22%,50µM*,-7%
CCCN1CCC(NC23CC4CC(CC(C4)C2)C3)CC1,.,5%,.,.,.
COCCN(C(=O)Cc1ccc(S(=O)(=O)N2CCOCC2)s1)c1c(N)n(CC(C)C)c(=O)[nH]c1=O,0%,.,9%,.,-11%
O=C(Nc1nc2ccccc2s1)c1ccc(N2CCCCC2)c([N+](=O)[O-])c1,0%,10µM*,-26%,?,?
Cc1cccc(NC2SC(=O)NC2=O)c1 (stereo not given),2%,?,0%,50µM*,?
Cc1ccc(C(=O)N=c2sccn2C)cc1S(=O)(=O)N1CCOCC1,1%,0%,37%,40µM*,-8%
COc1ccc(NC(=O)c2c(NCc3cccc(F)c3)sc3c2CCC3)c(OC)c1,1%,-23%,29%,?,-30%
O=C(CNC(=O)[C@@H]1Cc2ccccc2CN1)Nc1ccc2c(c1)OCCO2,1%,?,14%,40µM*,-15%
COc1cc(CNCc2ccc(OC)c(OC)c2OC)cc(OC)c1,3%,50µM*,-50%,?,2.5µM*
CC(=O)c1ccc2c(c1)C1C=CCC1C(c1ccncc1)N2 (stereo not given),5%,50µM*,-9%,?,?
CCn1cc(Cl)c(C(=O)Nc2nc3ccccc3n2CCN2CCCCC2)n1,5%,79µM*,4%,-4%,?
O=C(NC1CCSc2ccccc21)c1ccccc1F (stereo not given),6%,-3%,45%,.,-6%
CCC1CCCCN1CCCCOc1cccc(Cl)c1 (stereo not given),9%,?,?,-21%,18µM*
C[C@H](CO)N1C[C@H](C)[C@@H](CN(C)Cc2ccncc2)OCc2cnnn2CCCC1=O,0%,.,.,.,.
CC(C)(C)OC(=O)Cc1nnc(CNC(=O)c2ccccc2)s1,.,.,.,.,-4%
Clc1cccc(-c2ccc(CNCCSc3nnnn3-c3ccccc3)o2)c1,2%,?,49%,?,27%
O=C(c1ccccc1)c1ccc(OCCCN2CCCCC2)cc1,-9%,32µM*,-35%,8.9µM*,7.9µM*
COc1ccc(N2CCN(C(c3ccccc3)c3nnnn3Cc3ccccc3)CC2)cc1 (stereo not given),.,.,-7%,.,?
CCN(CC)S(=O)(=O)c1ccc(Oc2ccccc2)c(N)c1,11%,.,47%,5%,-1%
Cn1c(=O)c2c(nc(C(O)c3ccccc3)n2C)n(C)c1=O (stereo not given),1%,.,28%,.,-8%
CC1CCN(S(=O)(=O)c2ccc3c(c2)N(CC(=O)N(C)Cc2ccccc2)C(=O)CO3)CC1,4%,-20%,42%,7%[59 µM],-10%
Cc1cc(C)c(C(O)c2ncc(-c3ccccc3Cl)[nH]2)c(C)c1 (stereo not given),2%,.,.,.,.

# Source: PubChem (National Center for Advancing Translational Sciences (NCATS))
